The source of these data is PubChem BioAssay.

Results filed as inconclusive are left out. Activity calls are given as the source filed them.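 The calls were made as follows, unless noted: active = normalized viability below 100% at a tested concentration; inactive = the rest.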

Assay [1] is described as follows: growth inhibition of DIPG glioma cells, dose response, cell-based, SU-DIPG-XVII, MIPE5.0, CellTiter-Glo, qHTS (AID 1347060; cut-off not given, nearly all actives have AC50 up to about 26 µM;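 as to AC50: cells exposed to compound for 48 hours before viability readout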). The conditions noted are these: SU-DIPG-XVII viability, CellTiter-Glo ATP luminescence. For orientation: ATP-based viability assays read luminescence as a measure of living cells.
Assay [2] in a line: growth inhibition of DIPG glioma cells, dose response, cell-based, JHH-DIPG-1, MIPE4.0, CellTiter-Glo, qHTS (AID 1347062; cut-off not given, nearly all actives have AC50 up to about 27 µM;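 also: cells exposed to compound for two days before readout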). The following applies: JHH-DIPG-1 viability, CellTiter-Glo ATP luminescence.
A short description of assay [3]: growth inhibition of DIPG glioma cells, dose response, cell-based, SU-DIPG-XIII, MIPE5.0, CellTiter-Glo, qHTS (AID 1347064; cut-off not given, nearly all actives have AC50 up to about 23 µM;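 as to AC50: cells exposed to compound for 48 hours before the viability read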). The following applies: SU-DIPG-XIII viability, CellTiter-Glo ATP luminescence.
Assay [4] is described as follows: viability loss in pontine glioma line – cell-based, SU-DIPG-XXV, MIPE5.0, CellTiter-Glo, qHTS, dose response (AID 1347065; cut-off not given, nearly all actives have AC50 up to about 26 µM;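 also: cells exposed to compound for 48 hours before ATP readout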). The conditions noted are these: CellTiter-Glo ATP luminescence.
The nature of assay [5]: SU-DIPG-VI glioma cell viability, MIPE4.0 library, CellTiter-Glo luminescence, qHTS (AID 1347066; cut-off not given, nearly all actives have AC50 up to about 30 µM;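 also: cells exposed to compound for 48 hours before readout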). The following applies: CellTiter-Glo ATP luminescence.
The nature of assay [6]: SU-DIPG-XXV glioma cell viability, MIPE5.0 library, qHTS (AID 1347068; cut-off not given, nearly all actives have IC50 up to about 30 µM). For orientation: In qHTS, concentration-response curves come from the screen itself.
Assay [7] is described as follows: modifiers of HSF1 nuclear foci, imaging, Selleck Cancer Library (AID 1347162; in the data active = plate-normalised HSF1 focus index below about 0.46). The following applies: human cells, at 10 µM; SSMD: measured here: HSF1 foci SSMD mean; cell count: measured here: cell number; plate-normalised HSF1 focus index: stronger effect = lower value.
Assay [8] in a line: JHH-DIPG-1 glioma cell viability, MIPE5.0 library, CellTiter-Glo luminescence, qHTS (AID 1347067; cut-off not given, nearly all actives have AC50 up to about 26 µM;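 also: cells exposed to compound for 48 hours before readout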). The following applies: JHH-DIPG-1 glioma viability, CellTiter-Glo ATP luminescence.
Assay [9] in a line: sensitizers of A549 cells to miR-34 induction, primary screen, imaging, A549 dox-inducible miR-34, nuclei and caspase counts (AID 1347080;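 active = compounds whose cell count with miR-34 switched on is under 0.7 times the count with it off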). The conditions noted are these: A549 miR-34 inducible, Hoechst nuclei count, 48 h.
The nature of assay [10]: survival rescue of mitochondrial mutant cells in low glucose, primary screen, MELAS cybrids, Rieske KO mouse fibroblasts, CellTiter-Glo (AID 1508586;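 active = mean z-score across replicates of 1.96 or higher in either the MELAS or the Rieske mutant cell line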;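 also: z relative to plate mean and SD of compound and empty wells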).
A short description of assay [11]: ovarian cancer cell viability with rucaparib, profiling panel, oncology-focused library, rucaparib conditional (AID 1508598). The conditions noted are these: patient-derived ovarian cancer cells, CellTiter-Glo viability, 144 h, stronger effect = lower value.

Turning to `O=C(c1ccc(/C=C/c2n[nH]c3ccccc23)cc1)N1CCNCC1`, the AC50 was 5.9 µM (active) in assay [1], 23.5 µM (active) in assay [2], 8.33 µM (active) in assay [3] and 4.68 µM (active) in [4].
Take `CN(C)c1ccccc1CN1CCCN(Cc2ccccc2N(C)C)C1c1ccncc1`: the AC50 in [1] is 26.3 µM (active); in assay [2] it was 20.9 µM (active). Besides, the compound was called inactive in assay [4], in [5] and in [6]. In [7], this compound gave an SSMD of 1.08. For the same compound, the cell count in assay [7] turned out to be 6990. Further, the plate-normalised HSF1 focus index in assay [7] was 1.07 (inactive).
Turning to `Cc1ccc(S(=O)(=O)Nc2nc3ccccc3nc2Nc2ccc3nsnc3c2)cc1`, the compound was classed as inactive in assay [1], in [3], in assay [8] and in assay [6]. The AC50 in assay [2] is 0.512 µM (active). Moreover, the fold change in assay [9] (stronger effect = lower value, cell number ratio, induced over uninduced) is 0.883 (inactive); in assay [9] (measured here: relative caspase fold change +Dox/-Dox) it was 1.38. Moreover, the cell count in assay [9] (measured here: total cells with miR-34 induction, stronger effect = lower value) was found to be 3480; in assay [9] (measured here: total cells without miR-34 induction), 3940. Also, the z-score in [10] (MELAS cybrid survival, CellTiter-Glo 48 h, stronger effect = higher value) is -0.561 (inactive); in [10] (Rieske KO mouse fibroblast survival, CellTiter-Glo 72 h), 0.136. In addition, the viability was 107% (inactive) in [11] (at 0.000305 µM, OCI-C5x cells, with rucaparib 10 µM, 100% = cells with rucaparib alone); 120% (inactive) in assay [11] (at 0.000305 µM, OCI-C5x cells, without rucaparib); 124% (inactive) in assay [11] (at 0.000305 µM, OCI-P5x cells, with rucaparib 20 µM, 100% = cells with rucaparib alone); 116% (inactive) in assay [11] (at 0.000305 µM, OCI-P5x cells, without rucaparib); 122% (inactive) in assay [11] (at 0.00122 µM, OCI-C5x cells, with rucaparib 10 µM, 100% = cells with rucaparib alone); 132% (inactive) in assay [11] (at 0.00122 µM, OCI-C5x cells, without rucaparib). For the same compound, the viability is 131% (inactive) in assay [11] (at 0.00122 µM, OCI-P5x cells, with rucaparib 20 µM, 100% = cells with rucaparib alone); 117% (inactive) in assay [11] (at 0.00122 µM, OCI-P5x cells, without rucaparib); 112% (inactive) in assay [11] (at 0.00488 µM, OCI-C5x cells, with rucaparib 10 µM, 100% = cells with rucaparib alone); 130% (inactive) in [11] (at 0.00488 µM, OCI-C5x cells, without rucaparib); 125% (inactive) in assay [11] (at 0.00488 µM, OCI-P5x cells, with rucaparib 20 µM, 100% = cells with rucaparib alone); 115% (inactive) in assay [11] (at 0.00488 µM, OCI-P5x cells, without rucaparib). The viability in [11] (at 0.0195 µM, OCI-C5x cells, with rucaparib 10 µM, 100% = cells with rucaparib alone) is 123% (inactive); in assay [11] (at 0.0195 µM, OCI-C5x cells, without rucaparib), 132% (inactive); in [11] (at 0.0195 µM, OCI-P5x cells, with rucaparib 20 µM, 100% = cells with rucaparib alone), 120% (inactive); in assay [11] (at 0.0195 µM, OCI-P5x cells, without rucaparib) it was 108% (inactive); in assay [11] (at 0.0781 µM, OCI-C5x cells, with rucaparib 10 µM, 100% = cells with rucaparib alone), 122% (inactive); in assay [11] (at 0.0781 µM, OCI-C5x cells, without rucaparib) it was 124% (inactive). For the same compound, the viability in assay [11] (at 0.0781 µM, OCI-P5x cells, with rucaparib 20 µM, 100% = cells with rucaparib alone) is 125% (inactive); in [11] (at 0.0781 µM, OCI-P5x cells, without rucaparib), 110% (inactive); in assay [11] (at 0.313 µM, OCI-C5x cells, with rucaparib 10 µM, 100% = cells with rucaparib alone) it was 112% (inactive); in assay [11] (at 0.313 µM, OCI-C5x cells, without rucaparib) it was 74.9% (active); in [11] (at 0.313 µM, OCI-P5x cells, with rucaparib 20 µM, 100% = cells with rucaparib alone), 117% (inactive); in assay [11] (at 0.313 µM, OCI-P5x cells, without rucaparib), 106% (inactive). The viability in [11] (at 1.25 µM, OCI-C5x cells, with rucaparib 10 µM, 100% = cells with rucaparib alone) is 115% (inactive); in assay [11] (at 1.25 µM, OCI-C5x cells, without rucaparib), 121% (inactive); in assay [11] (at 1.25 µM, OCI-P5x cells, with rucaparib 20 µM, 100% = cells with rucaparib alone), 110% (inactive); in assay [11] (at 1.25 µM, OCI-P5x cells, without rucaparib), 105% (inactive); in [11] (at 5 µM, OCI-C5x cells, with rucaparib 10 µM, 100% = cells with rucaparib alone), 107% (inactive); in assay [11] (at 5 µM, OCI-C5x cells, without rucaparib) it was 117% (inactive). The viability was 95.1% (active) in assay [11] (at 5 µM, OCI-P5x cells, with rucaparib 20 µM, 100% = cells with rucaparib alone) and 102% (inactive) in assay [11] (at 5 µM, OCI-P5x cells, without rucaparib).

Usually AC50 stands for the midpoint of the concentration-response curve, whichever way the signal moves. One may read the viability as a read-out of living cells in per cent, often relative to untreated cells.
